Screening data: PubChem, several laboratories
Only some compounds are listed: those with a hit (about 1.2% of all), similar ones and a draw of the others.
PrP 5UTR inh: inhibition of PrP 5' UTR reporter expression. AID 488862, 2010. inhibition, % (no concentration beside the values). 0.35% of 340,000 active. cell-based PrP 5' UTR mRNA reporter, plate reader; in the data active = inhibition above about 52%; note: 0 = median of the neutral control wells
PrPC surface inh: inhibitors of human cell surface prion protein PrPC, primary screen, cell-based, TR-FRET; Major prion protein (Homo sapiens), P04156; 0.43% of 370,000 active; inhibition, % at 13.8 µM; TR-FRET read-out; in the data active = inhibition above about 24%; note: 0% = median of the test wells and 100% = reference compound wells
SSB-PriA inh: inhibitors of Klebsiella pneumoniae PriA binding to SSB C-terminal tail, primary screen, biochemical, AlphaScreen | PriA–SSB C-terminal tail interaction (Klebsiella pneumoniae) | AlphaScreen SSBct-PriA binding, biotinylated peptide | inhibition, % at 33 µM | 0.6% of 430,000 active; in the data active = inhibition mostly above about 37%, no sharp cut-off; inactive = mostly below about 20%;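 note: plate controls were negative control peptide for no effect and reference peptide for full effect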
SARS 3CLpro inh: SARS-CoV 3CLpro protease inhibitors, primary screen, biochemical, quenched FRET; inhibition, % at 6 µM; Replicase polyprotein 1ab (Severe acute respiratory syndrome coronavirus), P0C6X7; recombinant SARS-CoV 3CLpro, quenched FRET peptide cleavage; 0.14% of 290,000 active; AID 1706, 2009; in the data active = inhibition above about 12%
BJeLR viability: MLPCN primary cell-based screen for lethality selective to Ras in HRASV12 cells. BJeLR (HRASV12) viability, CellTiter-Glo ATP luminescence, 48 h. inhibition, % (test concentration not listed). AID 1554, 2009. 0.17% of 300,000 active; in the data active = inhibition above about 50%
Active calls of the source: *; nt = no result given; ! = not confirmed by another sample.

SMILES | PrP 5UTR inh | PrPC surface inh | SSB-PriA inh | SARS 3CLpro inh | BJeLR viability
Cc1cc(C)n(-c2nc(CCNC(=O)C3c4ccccc4Oc4ccccc43)cs2)n1 | nt | nt | -13 | nt | nt
Fc1ccccc1Nc1nc(-c2ccccn2)cs1 | nt | nt | 77* | nt | nt
CC(=NNc1ccc([N+](=O)[O-])cc1)c1c[nH]c2ccccc12 | nt | nt | 40* | nt | nt
CN(C)c1ccc(C(=S)Nc2ccccc2)cc1 | 22 | 9 | 15 | 1 | 3
COc1cc(OC)cc(-c2cc(N)n(S(=O)(=O)c3cccc4nsnc34)n2)c1 | -26 | -19 | 39* | 1 | -11
Cc1ccccc1C(=O)N/N=C\c1ccccc1O | nt | nt | -2 | nt | nt
CCC(=O)N1CCN(c2ccc(NC(=O)c3cc4ccccc4o3)cc2Cl)CC1 | -19 | 32* | -20 | -4 | 2
CC(C)[C@H](NC(=O)NCCc1ccc(Cl)cc1)C(=O)O | -21 | 1 | -9 | 0 | -3
COC(=O)c1ccccc1C(=O)N1CCC(n2ccnn2)CC1 | nt | nt | -17 | nt | nt
O=S(=O)(NCc1cc(-c2ccncc2)n(C2CCCC2)n1)c1ccc2c(c1)OCCO2 | nt | nt | -8 | nt | nt
COc1ccc(CCC(=O)NCCn2nc(-c3cccs3)cc2C)cc1 | nt | nt | -9 | nt | nt
O=C(Nc1ccc2c(c1)OCO2)c1c[nH]c(=O)n(-c2ccc(F)cc2)c1=O | -20 | 6 | 38*! | 1 | -5
Cc1cccc(S(=O)(=O)N2CN(Cc3ccco3)c3nc4ccccc4nc32)c1 | -27 | 8 | 96* | -3 | -2
CN(C)S(=O)(=O)Oc1ccccc1[N+](=O)[O-] | nt | nt | -5 | nt | nt
Cc1ccc(OCc2nc(C#N)c(N3CCOCC3)o2)cc1 | nt | nt | 82* | nt | nt
COc1ccc(S(=O)(=O)NCC(c2cccn2C)N2CCCC2)cc1OC (stereo not given) | nt | nt | -15 | nt | nt
CCOc1cc(S(=O)(=O)N2CCOCC2)c(C)cc1C | nt | nt | -14 | nt | nt
Cn1nc([N+](=O)[O-])nc1Sc1nnc(-c2ccccc2)o1 | -28 | 7 | -11 | -1 | 56*
Cn1c(C(F)(F)F)nn(CCNC(=O)C2c3ccccc3Oc3ccccc32)c1=O | nt | nt | -8 | nt | nt
O=C(Nc1nc(-c2ccccn2)cs1)c1ccc(F)cc1 | nt | nt | 107* | nt | nt
O=c1c2ccccc2c(CNS(=O)(=O)Cc2ccc(F)cc2)nn1CCN1CCCC1 | nt | nt | 1 | nt | nt
COCCNC(=O)Nc1cc(OC)cc2cccnc12 | nt | nt | 53* | nt | nt
CC1(C)Cc2ccccc2-c2nnc(SCC(=O)Nc3ccc4c(c3)OCO4)n21 | -24 | 26* | 6 | -2 | 5
Brc1ccc(CSc2nccn2-c2ccccc2)cc1 | -11 | 4 | 59* | 6 | 1
CCn1ccc(C(=O)N2CCN(c3ccccc3)CC2)n1 | nt | nt | -4 | nt | nt
SMILES | PrP 5UTR inh | PrPC surface inh | SSB-PriA inh | SARS 3CLpro inh | BJeLR viability
COC(=O)c1ccc(C(=O)Nc2ccc(N)cc2N)cc1 | -12 | 6 | 40* | -2 | -4
CCOc1ccc(CC(=O)Nc2ccc(NC(=O)c3ccco3)cc2)cc1OCC | -31 | 6 | -1 | 3 | 82*
O=[N+]([O-])c1ccc2nc(CNc3nc(N4CCOCC4)nc4c3ncn4-c3ccsc3)[nH]c2c1 | nt | 12 | nt | nt | nt
COc1ccc(C)cc1Nc1n[n+](-c2ccccc2)c(-c2c(OC)ccc3ccccc23)s1 | -13 | 4 | 28 | nt | nt
COc1ccccc1Nc1nc(-c2ccccn2)cs1 | nt | nt | 26 | nt | nt
O=C(c1ccccc1C(F)(F)F)N1CCN(c2ccc(-c3cccs3)nn2)CC1 | nt | nt | 26 | nt | nt
CN(CC(=O)O)C(=O)NC12CC3CC(C1)CC(c1ccccc1)(C3)C2 | nt | nt | 2 | nt | nt
CCOC(=O)C1(C)C(=NNc2ccccc2OC)C(=O)C(=O)N1c1ccccc1 (stereo not given) | nt | nt | 59 | nt | nt
Cc1ccc(C)c2[nH]c(=O)c(CCNC(=O)c3cc([N+](=O)[O-])ccc3Cl)cc12 | nt | nt | 5 | nt | nt
Cc1nc(C(C)C)c(C(=O)Nc2nc(-c3ccccn3)cs2)s1 | nt | nt | 59* | nt | nt
O=C1NC(=S)N(S(=O)(=O)c2c(Cl)cccc2Cl)C1Cc1ccccc1 (stereo not given) | nt | nt | 86* | nt | nt
CCC(CO)Nc1ncnc2c1cnn2-c1ccc(OC)cc1 (stereo not given) | -32 | -3 | 115* | 1 | 4
C(C#CCCCCCCCCC[n+]1ccccc1)#CCCCCCCCCC[n+]1ccccc1 | -13 | 17 | -2 | 1 | 52*
CCc1cc2ccc(C)c(C)c2nc1SCC(=O)NNC(=O)c1ccco1 | -21 | 19 | -2 | -5 | 1
Cc1cc(C(=O)Nc2cccc(-c3nc4ccccc4[nH]3)c2)on1 | nt | nt | -11 | nt | nt
COc1ccc(NC(=O)Nc2ncc(C#N)s2)cc1 | nt | nt | 0 | nt | nt
Cc1cccc(Nc2c([N+](=O)[O-])cc(C(=O)N3CC(=O)Nc4ccccc43)cc2[N+](=O)[O-])c1 | -14 | -25 | 8 | 9 | 1
CNc1ncnc2c1cnn2-c1ccccc1 | nt | nt | 21 | nt | nt
C[C@@H](C(=O)NCc1ccco1)N1C(=O)N2CCc3c([nH]c4ccccc34)[C@@]2(C)C1=O | -40 | -3 | 47* | 5 | -2
Cn1c(=NNC(=O)c2ccccc2Br)sc2ccccc21 | nt | nt | -12 | nt | nt
CN(C)c1ccc(C=NNC(=O)C(O)c2ccc(Br)cc2)cc1 (stereo not given) | nt | nt | 4 | nt | nt
CC(C)c1nc(SCC(=O)NC2CCCC2)c2ccccc2n1 | -20 | 16 | -3 | -2 | -11
Cn1cccc1Cc1nnc(SCC(=O)Nc2ccccc2F)n1-c1ccccc1 | nt | nt | 37* | nt | nt
Cn1c(=O)oc2cc(S(=O)(=O)N3CCCC(C(=O)NCC4COc5ccccc5O4)C3)ccc21 (stereo not given) | -73 | -4 | 104* | 1 | 4
COc1ccc(-c2nc(-c3ccc(Br)o3)no2)cc1OC | -60 | -6 | -7 | -1 | 4
C/C(=N\NC(=O)c1c([N+](=O)[O-])c(C)nn1C)c1ccc(NC(=O)C2CCCC2)cc1 | 67* | 4 | nt | 0 | 42
O=C(CSc1ccc(-c2ccccn2)nn1)Nc1ccccc1Cl | nt | nt | 65* | nt | nt
CCc1cc2c(=O)[nH]c(-c3ccccn3)nc2s1 | -24 | 17 | 66* | 2 | 34
CC(=O)/C=C/n1c(=S)oc2ccccc21 | nt | 7 | 6 | 9 | 71*
CCOc1cc(CNc2ccc(CNc3ncn[nH]3)cc2)ccc1OCc1ccccc1 | -9 | 14 | 43* | 6 | 2
